Shown is part of a subset that was picked to be rich in hits.
CD40 NFkB inh = CD40 pathway inhibition in BL2 cells; BL2 NF-kB luciferase reporter, CD40L-induced, 4 h; inhibition, % at 10 µM; 83,000 tested, 0.94% active;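 active = mean inhibition of at least 50% with a set share of replicates also reaching that level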;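 note: 0% = neutral control wells and 100% = IKK inhibitor VII at 50 µM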
* marks the source's active call; other numbers are inactive results; + = active, no number; [ ] = remark or other dose.

SMILES | CD40 NFkB inh
CCCCCN1C=CC(=C2C(=O)c3ccccc3C2=O)C=C1 | 81.5*
O=C(C1CCOCC1)N1CC(=O)N2[C@@H](CO)[C@H](c3ccc(C#CCc4ccccc4)cc3)[C@@H]2C1 | 4.0[25 µM]
CC(OC(=O)Cn1cnc2ccccc2c1=O)C(=O)NCc1ccccc1 (centres undefined) | 40.6
Cn1ncc(Br)c1C(=O)O | 1.3
CCOc1ncccc1C(=O)Nc1ccc(S(=O)(=O)Nc2cc(C)nc(C)n2)cc1 | -0.6
CCOc1cc(N2CCOCC2)c(OCC)cc1NC(=O)Cn1cnnn1 | -16.0
c1ccc(-c2noc(-c3ccc4c(c3)OCO4)n2)nc1 | 75.4*
COC(=O)c1ccc(CSCc2ccc(C(=O)OC)o2)o1 | 12.2
c1ccc(-c2noc(-c3cccnc3)n2)nc1 | -3.5
Cn1c(=O)n(C/C=C/c2ccccc2)c(=O)c2c1nc1n2CCCN1Cc1ccccc1 | 6.0
O=C(C1COc2ccccc2O1)N1CCN(c2nc3ccc([N+](=O)[O-])cc3s2)CC1 (centres undefined) | 3.5
O=C1c2ccccc2C(=O)C1c1ccc2ccccc2n1 | 52.4*
Cc1ccnc(NC(=O)c2ccc(NS(=O)(=O)/C=C/c3ccccc3)cc2)c1 | -35.4
O=C(N/N=C/c1ccc([N+](=O)[O-])o1)C1CCCC1 | -2.3
CN1CCN(C(=O)C[C@@H]2CC[C@H]3[C@@H](COC[C@@H](O)CN3C(=O)Nc3ccc4c(c3)OCO4)O2)CC1 | +[25 µM]
CCS(=O)(=O)Nc1ccc(NC(C)=O)cc1 | -8.9
COCCNC(=O)C[C@H]1C[C@@H]2c3cc(NC(=O)CN(C)C)ccc3O[C@@H]2[C@H](CO)O1 | -8.3[25 µM]
O=C(NC1CCCC1)c1nc2c(nnn2Cc2cccc(Cl)c2)c(=O)[nH]1 | 22.3
O=C(c1ccc([N+](=O)[O-])o1)N1CCN(c2nc3ccc(F)cc3s2)CC1 | 31.8*
COc1ccc(NC(=O)N2CC[C@H]3[C@@H]2c2cc(Br)ccc2N(C)[C@H]3CO)cc1 | -1.6[25 µM]
COC(=O)CCNS(=O)(=O)c1ccc2ccccc2c1 | 10.0
CC(=O)N1[C@H](CO)[C@@H](c2ccc(C3=CCCCC3)cc2)[C@@H]1CNC(=O)CN(C)C | -7.9[25 µM]
Cc1ccc(-c2cc(C(=O)NCC3(N(C)C)CCCCC3)c3ccccc3n2)o1 | -0.5
C[C@H]1CN([C@@H](C)CO)C(=O)c2c(c3ccccc3n2C)-c2ccccc2CO[C@H]1CN(C)C(=O)Nc1ccccc1C(F)(F)F | 59.2*[25 µM]
COc1ccccc1C(=O)Nc1ccc(S(=O)(=O)NC2=NCCCCC2)cc1 | 5.6
SMILES | CD40 NFkB inh
Cc1c(C(=O)OCC(=O)NC(=O)NC2CCCCC2)cccc1[N+](=O)[O-] | 0.1
CCN(CC(=O)Nc1ccc(NC(C)=O)cc1)C(=O)C1CCCN(C(=O)c2ccc(Cl)cc2)C1 (centres undefined) | 28.4*
COC(=O)C(C)N(c1ccc(OC)cc1)S(C)(=O)=O (centres undefined) | 18.8
C/C=C/c1ccc([C@@H]2[C@@H](CO)N(C(C)=O)[C@H]2CN(C(=O)COC)C(C)C)cc1 | 3.2[25 µM]
COC(=O)c1nc(Cl)c(Cl)c(N)c1Cl | -3.9
CN1CCN(C(=O)CCN2C(=O)/C(=C\c3ccc(F)cc3)SC2=S)CC1 | 24.1
CN(Cc1ccc(F)cc1)C(=O)c1ccc(NC(=O)CC2SC(N3CCCC3)=NC2=O)cc1 (centres undefined) | 0.8
COc1cccc2sc(N3CCN(c4nc5ccccc5s4)CC3)nc12 | 5.2
CCCCCCCN1N=C(C)C(C(=O)c2ccccc2)C1=O (centres undefined) | 11.0
C[C@H]1CN([C@@H](C)CO)C(=O)c2ccccc2-c2ccccc2CO[C@H]1CN(C)Cc1ccc(O)cc1 | -4.2
CCOC(=O)[C@H](CCc1ccccc1)N[C@H]1CCc2ccccc2N(CC(=O)O)C1=O | -2.3[25 µM]
